Assay results as given in PubChem BioAssay AID504333 (National Center for Advancing Translational Sciences (NCATS), 2011).
Hit rate of the full screen: of about 360,000 compounds, about 16,000 (4.4%) were called active. Inconclusive results (about 9%) are left out. Calls follow the shape of the dose curve; as a rule, active = well fitted inhibition curve with a large enough effect; inconclusive = small, poorly fitted or top-dose-only effect; inactive = no such curve, though single readings can be large or run the other way. Many of the other results were omitted from the sample, so actives are more common in it than they were.

target: Bromodomain adjacent to zinc finger domain protein 2B (Homo sapiens) (UniProt Q9UIF8); assay: qHTS Assay for Inhibitors of BAZ2B; details: AlphaScreen BAZ2B-H3K14Ac peptide displacement; series mostly up to 114 µM; activity change, negative = inhibition: at the top concentration; also: nearly all actives have a fitted effect of over 60% in size
Method in brief: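 AlphaScreen displacement of biotin-H3(5-23)K14Ac peptide (50 nM final) from BAZ2B (50 nM final) in PBS pH 7.4, 0.01% Tween-20; complex preformed 30 min RT, then compounds (top 110 uM) 30 min RT, beads 20 min dark.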
% is scaled to controls: 0 for no effect and ±100 for the full control effect; potency is read from the fitted curve at half-maximal effect.

Bromodomain adjacent to zinc finger domain protein 2B (Homo sapiens), sequence (Q9UIF8 whole entry, looked up, the tested form may be a part): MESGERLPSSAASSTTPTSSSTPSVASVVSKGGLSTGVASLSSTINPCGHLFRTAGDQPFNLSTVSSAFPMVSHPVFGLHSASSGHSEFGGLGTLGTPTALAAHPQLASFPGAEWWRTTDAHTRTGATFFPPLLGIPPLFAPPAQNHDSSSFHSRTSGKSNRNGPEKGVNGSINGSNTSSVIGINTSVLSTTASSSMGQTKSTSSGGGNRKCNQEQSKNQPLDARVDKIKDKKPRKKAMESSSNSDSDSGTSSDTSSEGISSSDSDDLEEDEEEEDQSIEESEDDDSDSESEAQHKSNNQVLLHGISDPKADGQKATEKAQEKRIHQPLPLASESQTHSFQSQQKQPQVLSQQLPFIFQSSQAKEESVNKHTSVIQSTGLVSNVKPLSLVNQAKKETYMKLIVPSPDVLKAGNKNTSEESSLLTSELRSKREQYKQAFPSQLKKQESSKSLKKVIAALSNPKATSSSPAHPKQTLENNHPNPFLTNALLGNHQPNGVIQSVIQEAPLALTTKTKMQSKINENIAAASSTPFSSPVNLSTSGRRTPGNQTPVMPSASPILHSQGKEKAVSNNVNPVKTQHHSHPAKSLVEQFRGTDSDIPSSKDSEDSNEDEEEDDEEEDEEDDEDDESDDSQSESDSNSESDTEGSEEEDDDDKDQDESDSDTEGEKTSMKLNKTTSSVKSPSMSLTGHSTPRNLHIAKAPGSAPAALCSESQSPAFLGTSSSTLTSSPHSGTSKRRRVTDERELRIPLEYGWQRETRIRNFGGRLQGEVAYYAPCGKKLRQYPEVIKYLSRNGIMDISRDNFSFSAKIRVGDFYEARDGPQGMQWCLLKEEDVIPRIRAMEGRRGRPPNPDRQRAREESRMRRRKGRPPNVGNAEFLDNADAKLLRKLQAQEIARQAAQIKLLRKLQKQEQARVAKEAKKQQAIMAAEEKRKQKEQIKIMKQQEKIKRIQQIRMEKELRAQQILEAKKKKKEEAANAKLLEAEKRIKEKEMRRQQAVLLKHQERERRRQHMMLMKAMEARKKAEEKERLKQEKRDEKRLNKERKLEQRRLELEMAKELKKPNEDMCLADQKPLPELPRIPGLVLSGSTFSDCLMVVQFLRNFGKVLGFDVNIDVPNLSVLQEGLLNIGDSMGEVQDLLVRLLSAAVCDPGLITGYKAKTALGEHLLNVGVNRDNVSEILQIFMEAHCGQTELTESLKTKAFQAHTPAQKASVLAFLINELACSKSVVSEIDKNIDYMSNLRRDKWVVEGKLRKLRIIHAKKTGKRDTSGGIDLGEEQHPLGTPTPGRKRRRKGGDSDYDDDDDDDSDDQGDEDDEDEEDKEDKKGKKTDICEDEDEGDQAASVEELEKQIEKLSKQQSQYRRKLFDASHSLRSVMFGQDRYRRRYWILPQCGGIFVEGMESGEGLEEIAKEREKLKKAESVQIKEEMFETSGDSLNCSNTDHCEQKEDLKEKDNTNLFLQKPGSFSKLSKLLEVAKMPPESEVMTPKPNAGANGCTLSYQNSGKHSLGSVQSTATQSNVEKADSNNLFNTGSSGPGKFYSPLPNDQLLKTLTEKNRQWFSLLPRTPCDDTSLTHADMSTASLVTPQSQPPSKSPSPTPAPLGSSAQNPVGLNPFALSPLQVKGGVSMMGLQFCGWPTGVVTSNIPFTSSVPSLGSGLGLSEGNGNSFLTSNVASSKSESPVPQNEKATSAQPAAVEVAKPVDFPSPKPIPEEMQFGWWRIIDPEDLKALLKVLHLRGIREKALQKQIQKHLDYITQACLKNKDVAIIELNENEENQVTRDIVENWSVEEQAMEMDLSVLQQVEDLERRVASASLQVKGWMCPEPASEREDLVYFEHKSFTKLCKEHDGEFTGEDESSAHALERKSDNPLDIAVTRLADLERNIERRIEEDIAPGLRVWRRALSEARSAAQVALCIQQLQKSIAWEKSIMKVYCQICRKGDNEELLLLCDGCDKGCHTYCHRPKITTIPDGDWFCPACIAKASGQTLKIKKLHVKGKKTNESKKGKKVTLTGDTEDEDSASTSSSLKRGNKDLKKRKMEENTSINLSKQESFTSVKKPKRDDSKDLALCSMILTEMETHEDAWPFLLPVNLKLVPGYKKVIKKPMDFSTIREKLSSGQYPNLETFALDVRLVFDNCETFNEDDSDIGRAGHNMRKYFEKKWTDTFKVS

| SMILES | activity change, negative = inhibition | Potency |
| --- | --- | --- |
| CCc1ccc(-n2nnc(-c3nc(-c4ccccc4)no3)c2C)cc1 | 4.12% (inactive) |  |
| O=C(Nc1ccccc1)/C(=C\c1ccco1)NC(=O)c1ccco1 | -17.7% (inactive) |  |
| COc1ccccc1NC(=O)c1cc(C2CC2)nc2c1c(C)nn2-c1ccc(C)cc1 | 12.9% [at 57.1 µM] (inactive) |  |
| COc1ccc(S(=O)(=O)n2nc(C)c(S(=O)(=O)N3CCCCCC3)c2C)cc1 | -5.25% (inactive) |  |
| CCOc1ccccc1NC(=O)Cn1c(=O)n(Cc2ccco2)c(=O)c2sc3ccccc3c21 | -10.3% (inactive) |  |
| CC(=O)Nc1cc(C(=O)NCc2ccc(F)cc2)ccc1Sc1ccc(F)cc1 | -0.997% (inactive) |  |
| CN1OC(COC(=O)c2ccc(Cl)cc2)CC1c1ccccc1 (stereo not drawn) | 58.4% (inactive) |  |
| CCCCOC(=O)CSc1ncnc2sc3c(c12)CCC(C)C3 (stereo not drawn) | 18.9% (inactive) |  |
| COc1ccc(NC(=O)CCCN2C(=O)CCn3nc(-c4cn(C)c5ccccc45)cc32)cc1OC | -24.7% (inactive) |  |
| Cc1cccc(C(=O)Nc2ccccc2N2CCN(c3ccc(F)cc3)CC2)c1 | -8.8% (inactive) |  |
| COc1cc(/C=C/C2=CC(C)(C)NC(=S)N2)cc(OC)c1OC | -25.7% (inactive) |  |
| COc1cc(NC(=O)c2nc3ccccc3nc2C)cc(OC)c1OC | -17.8% (inactive) |  |
| O=C(CCS(=O)(=O)c1ccccc1)NC1CCCC1 | -1.71% (inactive) |  |
| O=C(Cn1ncc2c3ccccc3n(Cc3ccccc3)c2c1=O)NC1CCCCCC1 | -0.79% (inactive) |  |
| CCOc1ccc(/C=N/NC(=O)CSc2ccccn2)cc1O | -16.7% (inactive) |  |
| Cc1ccc(C)c(OCC(=O)Nc2sc3c(c2C#N)CCCC3)c1C | 6.56% (inactive) |  |
| CC(C)c1ccc(OCC(=O)N(Cc2ccc(N(C)C)cc2)C2CCS(=O)(=O)C2)cc1 (stereo not drawn) |  | 28.2 µM (active) |
| CCC(=O)Nc1ccc(C(=O)N2CCN(C(=O)c3ccco3)CC2)cc1 | -11.3% (inactive) |  |
| O=C(NC1(C(F)(F)F)N=C(c2ccccc2)N(C2CCCCC2)C1=O)c1ccccc1F (stereo not drawn) | -14.1% (inactive) |  |
| COc1cc(C(=O)N2CCN(c3ccc(Nc4ccc(C)cc4)nn3)CC2)cc(OC)c1OC | -18.6% (inactive) |  |
| Nc1ccc(Nc2cc(O)c3ncccc3c2)cc1 |  | 7.08 µM (active) |
| O=C1CC(c2ccccc2)=NN1c1ccc([N+](=O)[O-])cc1 |  | 25.1 µM (active) |
| c1ccc(-c2cc(-c3nnc4sc(-c5ccccn5)nn34)[nH]n2)cc1 | -21.7% (inactive) |  |
| O=[N+]([O-])c1ccccc1S(=O)(=O)Nc1cccc2cccnc12 |  | 25.1 µM (active) |
| CC(C)Cc1nnc(NC(=O)CCc2ccccc2)s1 | -3.69% (inactive) |  |

| SMILES | activity change, negative = inhibition | Potency |
| --- | --- | --- |
| CCOC(=O)C1CCN(c2nc3c(S(=O)(=O)c4ccc(CC)cc4)nnn3c3ccc(Cl)cc23)CC1 | 5.67% (inactive) |  |
| Cc1nn(CC(=O)N/N=C/c2ccc(F)cc2)c(C)c1[N+](=O)[O-] | 4.73% (inactive) |  |
| Cc1oc2ccc(O)c(CN3CCC(C)CC3)c2c1C(=O)Nc1ccccc1 | -11.6% (inactive) |  |
| CCOc1ccc(-c2nonc2NC(=O)c2oc3ccc(C)cc3c2C)cc1OCC | 1.66% (inactive) |  |
| COc1ccc(CCNC(=O)Cc2ccc(C)cc2)cc1OC |  | 79.4 µM (active) |
| O=C(O)C1=C[C@H](c2cccs2)C[C@H](OCCCCO)O1 |  | 79.4 µM (active) |
| CC(C)(C)OC(=O)N1CCC(c2c(C(=O)NCCc3ccsc3)cnn2-c2ccc(F)cc2F)CC1 | -1.06% [at 57.1 µM] (inactive) |  |
| CCOc1ccc(CNC(=O)c2ccc3c(c2)nnn3C2CCCC2)cc1 | -2.27% (inactive) |  |
| Cc1cc(OCCCCOc2ccc(C#N)cc2)ccc1[N+](=O)[O-] | 0.416% (inactive) |  |
| Cc1ccc(C)c(Cn2c(CCCNC(=O)C3CCCCC3)nc3ccccc32)c1 | -25.4% (inactive) |  |
| COc1ccc(-c2nn3c(=O)cc(CN4CCN(C(=O)c5ccc(OC)c(OC)c5)CC4)nc3s2)cc1 | 1.38% (inactive) |  |
| CCOc1cc(/C=N/NC(=O)c2cc(-c3ccccc3)nc3ccccc23)ccc1O | -0.596% (inactive) |  |
| COc1ccc(Cl)cc1NC(=O)CN(C)C(=O)c1cc2ccccc2cc1OC | 0.538% (inactive) |  |
| O=C(O)CCC(=O)NCc1ccc2[nH]c3c(c2c1)CCCC3 | -1.26% (inactive) |  |
| CCOC(=O)c1scc(-c2ccc(C)cc2)c1S(=O)(=O)Nc1cc(C)ccc1C | -8.58% (inactive) |  |
| COc1ccc(NC(=O)Cn2c(=O)n(CCC(C)C)c(=O)c3cccnc32)cc1Cl | -0.608% (inactive) |  |
| Cc1cc(CO)nn1-c1ccc([N+](=O)[O-])cc1 | -1.85% (inactive) |  |
| O=C(NCC(c1cccnc1)N1CCc2ccccc21)c1cccc(C(F)(F)F)c1 (stereo not drawn) | -2.57% (inactive) |  |
| CCn1cc(NC(=O)Nc2ccc(OC)c(OC)c2)c(C(N)=O)n1 | 13.7% (inactive) |  |
| Cc1cc(NC(=O)CSc2nnnn2-c2ccc(F)cc2)no1 | 4.09% (inactive) |  |
| N#Cc1c(-c2ccc(Cl)cc2)c2c([nH]c1=S)CCCC2 | -11.4% (inactive) |  |
| Cc1cccc(NC(=O)c2cccc(S(=O)(=O)N3CCCC3)c2)n1 | -4.94% (inactive) |  |
| COc1ccc(N2C(=O)CSC23C(=O)N(Cc2cccc(F)c2)c2ccccc23)cc1Cl (stereo not drawn) | -22.3% (inactive) |  |
| COc1ccc(-c2nc3ccccc3c(=O)n2CCc2ccc(O)cc2)cc1 | -7.15% (inactive) |  |
| Cc1cccc2c(=O)cc(CSc3ccccc3NC(=O)C(C)C)[nH]c12 | 4.37% (inactive) |  |

| SMILES | activity change, negative = inhibition | Potency |
| --- | --- | --- |
| O=C(c1cccc([N+](=O)[O-])c1)N1CCN(Cc2ccccc2)CC1 | 20.8% (inactive) |  |
| COc1cc2cc(C(=O)N/N=C/c3cccc(OC)c3OC)[nH]c2cc1OC | -4.94% (inactive) |  |
| Cc1ccc2c(=O)cc(C(=O)Nc3sc4c(c3C(=O)NCc3cccnc3)CCCC4)oc2c1 | -18.1% (inactive) |  |
| Cc1ccc(CNS(=O)(=O)c2ccc(C(=O)N(C)C)s2)cc1 | -0.589% (inactive) |  |
| COc1ccc(/C=C/C2=CC(C)(C)NC(=S)N2)c(OC)c1 |  | 39.8 µM (active) |
| O=C(O)c1ccc(Cn2c(SCc3ccc(F)cc3)nc3ccncc32)cc1 | -1.05% (inactive) |  |
| CCn1c(SCC(=O)Nc2ccc3c(c2)OCCO3)nnc1-c1ccncc1 | 4.75% (inactive) |  |
| O=C(NCCCn1ccnc1)c1ccccc1F | 5.41% (inactive) |  |
| CC(=O)N1CCCc2cc(S(=O)(=O)Nc3ccc(Cl)cc3F)ccc21 | -5.37% (inactive) |  |
| Cc1ccc(NC(=O)C2CCN(S(=O)(=O)c3cc(-c4noc(C)n4)ccc3C)CC2)c(C)c1 | -7.07% (inactive) |  |
| Cc1cc(Cl)ccc1OCCCC(=O)NCc1ccccn1 | -6.56% (inactive) |  |
| Cc1cc(NC(=O)CSc2ncc(C(=O)Nc3ccc(Cl)cc3)c(=O)n2C)no1 | -6.81% (inactive) |  |
| C#CCOCCOCCOCCNc1nc(N2CCN(C(=O)CCCCCCCCCCNC(=O)[C@H]([C@@H](C)CC)n3cc(CCCCN=C(N)N)nn3)CC2)nc(N2CCN(C(=O)CCCCCCCCCCNC(=O)[C@H](CO)n3cc(CCCSC)nn3)CC2)n1 |  | 50.1 µM (active) |
| O=[N+]([O-])c1ccccc1Nc1ccc(O)cc1 |  | 39.8 µM (active) |
| CCn1c(=O)cc(OCC(=O)Nc2cc(Cl)c(OC)cc2OC)c2ccccc21 | -13.1% (inactive) |  |
| COc1ccc(NC(=O)c2ccc3nc(C(C)C)oc3c2)cc1OC | 0.556% (inactive) |  |
| CNC(=O)c1cccc2nc3ccccc3nc12 |  | 50.1 µM (active) |
| O=S(=O)(c1ccccc1)c1nc(-c2ccccc2)oc1NCCCN1CCOCC1 | 1.55% (inactive) |  |
| CC(C)CCN(C(=O)Nc1ccc(Cl)c(Cl)c1)C(C)c1cccs1 (stereo not drawn) | 72% (inactive) |  |
| COc1ccc(NC(=O)CSc2nnc(-c3cccs3)n2Cc2ccco2)cc1OC | -1% (inactive) |  |
| Cc1ccc(OCC(=O)NCCCNC(=O)c2cccnc2)cc1C | -1.83% (inactive) |  |
| Cc1ccc(CCNC(=O)c2ccc3c(c2)nc2n3CCC(C)C2)cc1 (stereo not drawn) | -1.73% (inactive) |  |
| COC(=O)N/N=C/c1ccc(/C=N/NC(=O)OC)cc1 | 8.67% (inactive) |  |
| O=C(CSc1nc(Nc2ccc(F)c(F)c2)c2ccccc2n1)c1ccc(Cl)cc1 | -11.1% (inactive) |  |
| CSc1nn(Cc2cccc(C)c2)c(N)c1S(=O)(=O)c1ccccc1 | 22.9% (inactive) |  |

| SMILES | activity change, negative = inhibition | Potency |
| --- | --- | --- |
| O=C(CSc1oc(-c2ccco2)nc1S(=O)(=O)c1ccccc1)c1ccc(Cl)cc1 | -11.8% (inactive) |  |
| COC(=O)c1ccc(COc2ccc(/C=C/C(=O)c3ccc(OC)c(CSCC(=O)O)c3)cc2OC)cc1 |  | 39.8 µM (active) |
| CC(C)(C)c1ccc(C(=O)NCC(c2ccco2)S(=O)(=O)c2ccc(F)cc2)cc1 (stereo not drawn) | -17.7% (inactive) |  |
| O=[N+]([O-])c1cc(Cl)cc(/C=N/NC(=S)Nc2cc(S(=O)(=O)N3CCOCC3)ccc2Cl)c1O |  | 1.78 µM (active) |
| Cc1ccccc1Nc1scc(-c2ccc(Br)cc2)[n+]1-c1ccccc1C |  | 11.2 µM (active) |
| Cc1ccc2oc3c(c(=O)c2c1)C(c1ccc([N+](=O)[O-])cc1)N(CCCN1CCOCC1)C3=O (stereo not drawn) | -0.558% (inactive) |  |
| COc1ccc(/C=C/C(=O)c2cc(Br)ccc(=O)c2O)cc1 |  | 44.7 µM (active) |
| COc1ccc(CCNc2nc(-c3ccc(Cl)cc3)cc(C(F)(F)F)n2)cc1OC | -0.128% (inactive) |  |
| CCOc1ccc(C2CC(=O)c3c([nH]c(C(=O)OCc4ccccc4)c3C)C2)cc1 (stereo not drawn) | -5.29% (inactive) |  |
| Cc1ccc(CN(C(=O)COc2ccc(Cl)cc2C)C2CCS(=O)(=O)C2)o1 (stereo not drawn) | -27.3% (inactive) |  |
| CCOc1ccc(N(C)Cc2cc(=O)oc3ccc(OC)cc23)cc1 |  | 22.4 µM (active) |
| COc1cccc(-c2cc(C(=O)Nc3ccc(C)cc3)[nH]n2)c1 | -10.2% (inactive) |  |
| Cc1ccc(Cl)cc1N1CCN(S(=O)(=O)c2cc3[nH]c(=O)c(=O)[nH]c3cc2C)CC1 | -20.7% (inactive) |  |
| CCCC(=O)Nc1cc2nn(-c3ccccc3)nc2cc1C | 2.37% (inactive) |  |
| Cc1cccc(-n2cnc(C(=O)NNC(=S)Nc3ccccc3)c2)n1 |  | 22.4 µM (active) |
| Cc1c(NC(=O)C(C)(C)C)cccc1-c1nc2ccccc2s1 | -1.23% (inactive) |  |
| CCc1cccc(C)c1NS(=O)(=O)c1ccc(-c2cc(C)no2)s1 | 2.64% (inactive) |  |
| CCn1c2ccccc2c2cc(NC(=O)COc3ccc(C)cc3C)ccc21 | 2.19% (inactive) |  |
| O=C(Nc1ccccc1)c1nnsc1S(=O)(=O)c1ccc(Cl)cc1 |  | 44.7 µM (active) |
| N/C(=N\OC(=O)Cc1ccc([N+](=O)[O-])cc1)c1ccccn1 |  | 50.1 µM (active) |
| COc1cccc(OCC(O)CN2CCN(CCO)CC2)c1 (stereo not drawn) | 3.99% (inactive) |  |
| c1ccc(C2=Nc3cccc4cccc(c34)N2)cc1 | -31.3% (inactive) |  |
| COc1ccc(-c2cccc(NS(=O)(=O)c3cc(C)c(OC)c(C)c3C)c2)nn1 | -32% (inactive) |  |
